In PubChem BioAssay (Tox21) one finds Potency, outcome and activity change, positive = activation data, which are given here for nine compounds.

Assay [1] is described as follows: qHTS assay to identify small molecule agonists of the constitutive androstane receptor (CAR) signaling pathway - cell viability counter screen (AID 1224836). Further: nearly all actives have a fitted effect of over 45% in size. Further: potency means the concentration at half of the fitted maximal effect. In a few lines:
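HepG2 cells stably carrying hCAR and a CYP2B6-2.2kb reporter; 15-concentration compounds plus PK11195 (final 0.75 uM), 23 hr at 37 C/5% CO2. Viability read by CellTiter-Fluor fluorescence.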
On the technique in general: Quantitative high-throughput screening tests each substance at several concentrations.

Assay [2] can be described thus: qHTS assay to identify small molecule antagonists of the constitutive androstane receptor (CAR) signaling pathway - cell viability counter screen (AID 1224837). Further: nearly all actives have a fitted effect of over 45% in size. Further: potency means the concentration at half of the fitted maximal effect. The gist of the method: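 In quantitative HTS format, compounds at 15 concentrations were applied to HepG2 cells double-transfected with hCAR and CYP2B6-2.2kb under 50 nM CITCO stimulation; live-cell protease activity was read after 23 hr via CellTiter-Fluor.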

In assay [3] the target is Nuclear receptor subfamily 1 group I member 3 (Homo sapiens) (UniProt Q14994). Briefly: qHTS assay to identify small molecule antagonists of the constitutive androstane receptor (CAR) signaling pathway (AID 1224838). Further: nearly all actives have a fitted effect of over 40% in size. In a few lines:
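CITCO-stimulated (50 nM final) HepG2 cells stably transfected with hCAR and CYP2B6-2.2kb luciferase were exposed to compounds at 15 concentrations for 24 h at 37 C/5% CO2. A luciferase reagent was added and luminescence recorded after 30 min.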

Assay [4] can be described thus: qHTS assay to identify small molecule antagonists of the estrogen related receptor signaling pathway with the pleiotropic PPARgamma coactivator (PGC) from Tox21 10K library - cell viability counter screen (AID 1224840; active means well fitted cell-killing curve with a large enough effect in the repeat runs, not every such curve was filed as active; further: nearly all actives have a fitted effect of over 40% in size). The gist of the method: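 Viability counter screen, PGC/ERR cells: 17.5 h compound exposure at 37 C, CellTiter-Fluor fluorescence endpoint.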
In assay [5] the target is Thyrotropin receptor (Homo sapiens) (UniProt P16473). Kind of assay: qHTS assay to identify small molecule agonists of the thyroid stimulating hormone receptor (TSHR) signaling pathway (AID 1224843; calls by dose curve; further: nearly all actives have a fitted effect of over 45% in size). The gist of the method: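 Agonist-mode screen: TSHR HEK293 cells received test chemicals for half an hour at room temperature, then HTRF cAMP detection reagents for one hour prior to fluorescence measurement. Each chemical ran as a 15-concentration series, triplicated.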
Thyrotropin receptor (Homo sapiens), sequence (P16473 whole entry, looked up): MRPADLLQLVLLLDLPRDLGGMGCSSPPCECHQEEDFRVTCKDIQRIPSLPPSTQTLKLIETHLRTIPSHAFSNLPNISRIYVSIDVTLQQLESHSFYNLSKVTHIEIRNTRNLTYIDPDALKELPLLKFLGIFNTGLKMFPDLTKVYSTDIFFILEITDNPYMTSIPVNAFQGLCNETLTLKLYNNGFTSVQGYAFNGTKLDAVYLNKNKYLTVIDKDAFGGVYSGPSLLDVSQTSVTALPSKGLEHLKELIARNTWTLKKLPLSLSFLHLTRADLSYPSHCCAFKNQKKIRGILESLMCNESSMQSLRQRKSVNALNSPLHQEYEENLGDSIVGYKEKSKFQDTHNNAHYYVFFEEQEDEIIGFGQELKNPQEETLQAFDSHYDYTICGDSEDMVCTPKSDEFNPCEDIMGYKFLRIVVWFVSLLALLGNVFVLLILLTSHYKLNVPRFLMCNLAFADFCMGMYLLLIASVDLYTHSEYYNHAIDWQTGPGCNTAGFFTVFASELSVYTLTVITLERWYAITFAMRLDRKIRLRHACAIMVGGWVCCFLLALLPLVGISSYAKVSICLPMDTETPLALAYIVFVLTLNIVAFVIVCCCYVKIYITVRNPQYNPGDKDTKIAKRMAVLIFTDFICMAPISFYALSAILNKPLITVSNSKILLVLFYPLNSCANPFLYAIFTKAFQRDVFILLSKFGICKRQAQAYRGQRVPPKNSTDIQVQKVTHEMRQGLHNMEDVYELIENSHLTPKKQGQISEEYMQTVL

Assay [6] is described as follows: qHTS assay to identify small molecule agonists of the hypoxia (HIF-1) signaling pathway - cell viability counter screen (AID 1224844; calls by dose curve; further: nearly all actives have a fitted effect of over 50% in size). The gist of the method:
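Same wells as the HIF-1 reporter screen; ME-180 cells carrying HRE-bla, 17 hr treatment at 37C; CellTiter-Glo luminescence read after 30 min at room temperature.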

Assay [7] can be described thus: qHTS assay to identify small molecule agonists of H2AX (AID 1224845; active means well fitted activation curve with a large enough effect in the signal ratio in the repeat runs, not every such curve was filed as active; the % refers to the signal ratio). In a few lines:
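Wild-type CHO-K1 cells, plated overnight, exposed 3hr at 37C to 15 concentrations (0.76% DMSO final). Lysed, then HTRF anti-pH2AX (S139) cryptate and anti-H2AX-d2 antibodies, 24 hr room temperature; 665/620 nm emission read.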

Assay [8] can be described thus: qHTS assay to identify small molecule agonists of the hypoxia (HIF-1) signaling pathway (AID 1224846; active means well fitted activation curve with a large enough effect in the signal ratio in the repeat runs, not every such curve was filed as active; the % refers to the signal ratio). The gist of the method:
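In ME-180 cells bearing an HRE-bla construct, 17 h treatment with DMSO-dissolved compounds at 37C was followed by CCF4-AM loading to quantify reporter induction.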

A short description of assay [9]: qHTS assay to identify small molecule agonists of H2AX - cell viability counter screen (AID 1224847; calls by dose curve; further: top concentration of the series differs between compounds; nearly all actives have a fitted effect of over 30% in size). In a few lines: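 CHO-K1 cells plated overnight at 37C, then exposed 3 h at 37C to compounds at 15 concentrations (0.76% DMSO final). Viability by CellTiter-Glo luminescence after 30 min at room temperature.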
Assay [10] in a line: qHTS RealTime-Glo MT Cell Viability Assay in HepG2 cells - 24 hour (AID 1224867). Further: nearly all actives have a fitted effect of over 50% in size. Further: potency means the concentration at half of the fitted maximal effect. In a few lines: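 Luminescence read-out: viable HepG2 cells reduce a prosubstrate to a NanoLuc substrate, giving a signal proportional to live cell number. Reads taken at 0, 8, 16, 24, 32 and 40 h of compound exposure at 37 C.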
Assay [11] in a line: qHTS RealTime-Glo MT Cell Viability Assay in HEK293 cells - 32 hour (AID 1224868). Further: nearly all actives have a fitted effect of over 50% in size. Further: potency means the concentration at half of the fitted maximal effect. The gist of the method:
(§1)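 Nonlytic real-time viability readout: viable cells convert prosubstrate to NanoLuc substrate, giving luminescence proportional to live cell number. HEK293, 600 cells/well, compound added after 5 h, continuous culture at 37 C.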

Assay [12] is described as follows: A CellTox Green Cytotoxicity Assay to monitor cytotoxicity in HEK293 cells - 0 hour (AID 1224869). Further: nearly all actives have a fitted effect of over 50% in size. The gist of the method: (§2)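 Homogeneous no-lysis format: HEK293 cell suspension mixed with CellTox Green reagent, seeded, incubated 5 h at 37 C/5% CO2, then dosed by pintool with compound in DMSO.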
The nature of assay [13]: qHTS RealTime-Glo MT Cell Viability Assay in HepG2 cells - 40 hour (AID 1224870). Further: nearly all actives have a fitted effect of over 50% in size. Further: potency means the concentration at half of the fitted maximal effect. In a few lines:
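HepG2 cells (600/well) mixed with RealTime-Glo MT reagent, settled 5 h at 37 C/5% CO2 before compound addition. Nonlytic NanoLuc luminescence from viable-cell prosubstrate reduction read repeatedly during 40 h treatment at 37 C.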

Assay [14] in a line: A CellTox Green Cytotoxicity Assay to monitor cytotoxicity in HEK293 cells - 40 hour (AID 1224871). Further: nearly all actives have a fitted effect of over 45% in size. Further: potency means the concentration at half of the fitted maximal effect. In a few lines:
as §2

Assay [15] can be described thus: qHTS RealTime-Glo MT Cell Viability Assay in HEK293 cells - 16 hour (AID 1224872). Further: nearly all actives have a fitted effect of over 50% in size. Further: potency means the concentration at half of the fitted maximal effect. The gist of the method: as §1
Assay [16] has as its target Nuclear receptor subfamily 1 group I member 3 (Homo sapiens) (UniProt Q14994). Briefly: qHTS assay to identify small molecule agonists of the constitutive androstane receptor (CAR) signaling pathway (AID 1224839). Further: nearly all actives have a fitted effect of over 15% in size. In a few lines: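 HepG2 cells stably co-transfected with hCAR and a CYP2B6-2.2kb luciferase reporter; compounds at 15 concentrations with 0.75 uM PK11195 present. After 24 hr at 37 C, luciferase read by ONE-Glo luminescence.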

A short description of assay [17]: qHTS assay to identify small molecule antagonists of the estrogen related receptor signaling pathway with the pleiotropic PPARgamma coactivator (PGC) from Tox21 10K library (AID 1224841; call rule not given here). The gist of the method: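 In the PGC/ERR line, DMSO solutions of test chemicals are pin-delivered to 2,000 cells/well six hours after dispensing. Following eighteen hours' incubation, One-Glo reagent is added and luminescence recorded.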

Assay [18] can be described thus: qHTS assay to identify small molecule agonists of the estrogen related receptor signaling pathway with the pleiotropic PPARgamma coactivator (PGC) from Tox21 10K library (AID 1224842). Further: nearly all actives have a fitted effect of over 15% in size. In a few lines:
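PGC/ERR reporter cell line, 2,000 cells per well, incubated 6 h at 37 C before 23 nL compound in DMSO was added. After 18 h at 37 C, One-Glo luminescence read following 30 min at room temperature.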

The nature of assay [19]: qHTS assay to identify small molecule agonists of the estrogen related receptor (ERR) signaling pathway from Tox21 library (AID 1224849; calls by dose curve; further: nearly all actives have a fitted effect of over 15% in size). Conditions: ERR reporter cell line, ONE-Glo luciferase, 18 h; at 92.4 µM (top of the series) unless noted. In a few lines:
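Reporter cells (ERR, NTP source) treated with Tox21 10K compounds 18 h, 37 C. Readout: ONE-Glo luminescence, 30 min RT.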

Assay [20] can be described thus: qHTS assay to identify small molecule antagonists of the estrogen related receptor (ERR) signaling pathway from Tox21 library (AID 1224848). Further: nearly all actives have a fitted effect of over 50% in size. The gist of the method:
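Quantitative high-throughput format: ERR reporter cells (2,000/well) pre-incubated 6 h, treated 18 h at 37 C with compounds in DMSO alongside positive and negative controls, then read by ONE-Glo luminescence.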

Unmarked numbers belong to inactive results. Results filed as inconclusive are left out. Activity calls are given as the source filed them. Unless noted, the call rests on the fitted dose curve; in most records, active means well fitted curve in the direction sought with a large enough effect in the repeat runs; inconclusive means weak or mixed curves; inactive means no such curve, though single readings can be large; an effect the other way counts as inactive or inconclusive.
On the % scale 0 is the no-effect control and ±100 the full control effect.

Nuclear receptor subfamily 1 group I member 3 (Homo sapiens), sequence (Q14994 whole entry, looked up): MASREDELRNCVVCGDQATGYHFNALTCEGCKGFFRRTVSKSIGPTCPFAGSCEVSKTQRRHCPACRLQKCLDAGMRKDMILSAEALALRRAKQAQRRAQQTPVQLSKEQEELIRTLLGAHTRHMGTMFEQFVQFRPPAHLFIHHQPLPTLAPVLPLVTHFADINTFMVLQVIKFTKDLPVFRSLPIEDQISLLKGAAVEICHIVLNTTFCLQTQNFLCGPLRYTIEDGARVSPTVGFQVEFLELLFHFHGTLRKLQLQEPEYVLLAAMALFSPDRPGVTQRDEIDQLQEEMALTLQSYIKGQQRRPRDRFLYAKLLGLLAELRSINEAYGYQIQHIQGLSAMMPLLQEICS

Regarding `CC1CCCCC1`, the Potency entry in [1], in assay [2], in [3], in [4], in [5] and in [6] was “inactive” each time. The Potency result in assay [7], in [9], in [10], in assay [11], in assay [12] and in assay [13] was “inactive” throughout. Also, the Potency entry in [14] and in [15] was “inactive” each time. Also, the result in assay [8] was inactive.
In the case of `OCCN1CN(CCO)CN(CCO)C1`, the Potency entry in assay [1], in [2], in [3], in [4], in assay [5] and in assay [7] was “inactive” in each case. Moreover, the Potency result in assay [9], in assay [10], in assay [11] and in assay [14] was “inactive” each time. Besides, in [8], the result was inactive.
With `CN1[C@@H]2CC[C@@H]1CC(OC(=O)C(CO)c1ccccc1)C2` (some centres undefined), the Potency result in assay [1], in [2], in assay [3], in [4], in assay [6] and in [9] was “inactive” throughout. In addition, the Potency entry in assay [10], in assay [11], in assay [12], in assay [13], in [14] and in assay [15] was “inactive” throughout.
As to `SCCCCCCCCS`, the Potency entry in assay [1], in assay [2], in assay [3], in [4], in assay [5] and in assay [6] was “inactive” in each case. The Potency result in assay [7], in [9], in assay [10], in assay [11], in assay [12] and in [13] was “inactive” each time. For the same compound, the Potency result in assay [14] and in [15] was “inactive” in each case. Besides, the outcome in [8] was inactive.
On to `CC(C)C(=O)OCc1ccccc1`, for which the Potency result in assay [1], in assay [2], in [3], in [4], in assay [5] and in assay [6] was “inactive” each time. For the same compound, the Potency result in assay [9], in assay [10], in assay [12] and in assay [13] was “inactive” each time. Moreover, in assay [8], the call was inactive.
Regarding `CCc1cccc(C)c1`, the Potency result in assay [1], in [2], in assay [3], in assay [4], in assay [5] and in assay [6] was “inactive” in each case. Also, the Potency entry in [7], in assay [9], in assay [10], in [11], in assay [12] and in assay [13] was “inactive” each time. Besides, the Potency entry in assay [14] and in assay [15] was “inactive” throughout. In addition, the result in [8] was inactive.
Turning to `O[C@@H](c1cc(C(F)(F)F)nc2c(C(F)(F)F)cccc12)[C@H]1CCCCN1`, the Potency in assay [1] is 29.8 µM (active); in assay [2], 29.8 µM (active); in [10], 16.9 µM (active); in [11], 8.49 µM (active); in assay [13], 13.4 µM (active); in [14], 23.9 µM (active). Also, the Potency in [15] is 7.56 µM (active). Further, the Potency result in assay [16], in assay [17], in assay [18] and in assay [5] was “inactive” throughout. In addition, the call in [8] was inactive. For the same compound, the activity change, positive = activation in assay [19] is -63.8% [at 42.5 µM].
`COC(=O)CC(C)CCC=C(C)C` (centres undefined): the Potency result in assay [1], in [2], in [4], in assay [18], in assay [6] and in assay [9] was “inactive” each time. The Potency result in assay [20], in [10], in assay [11], in [12], in [13] and in assay [14] was “inactive” in each case. Further, in assay [15], the Potency result is “inactive”. For the same compound, in assay [8], the result was inactive. The activity change, positive = activation in assay [19] was 1.82%.
Consider `CC1=CP(=O)(c2ccccc2)CC1` (centres undefined), for which the Potency result in assay [1], in [2], in assay [4], in assay [17], in assay [18] and in [5] was “inactive” throughout. In addition, the Potency result in assay [6], in assay [7], in assay [9], in assay [20], in assay [11] and in assay [12] was “inactive” in each case. The Potency result in assay [13], in assay [14] and in assay [15] was “inactive” each time. Also, the result in [8] was inactive. Also, the activity change, positive = activation in [19] is -5.03%.
